An excerpt weighted towards active compounds, which were near 1.5% of everything screened.
HTT aggregate – qHTS Multiplex Assay to Identify Dual Action Probes in a Cell Model of Huntington: Aggregate Formation (GFP); Potency, µM (top dose mostly 46.1 µM), for the others: top-dose activity change, negative = inhibition, most hits filed as inhibitors; PC12 HttQ103-GFP aggregates, Acumen cytometry, 40 h; 220,000 tested, 1.1% active; AID 1688, 2009; also: % is scaled to controls: 0 for no effect and ±100 for the full control effect; nearly all actives have a fitted effect of over 60% in size
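Multiplexed with ATP-based cell death, this channel scores GFP aggregates in PC12 cells expressing inducible HTTex1-Q103-GFP. Induction used 100 nM tebufenozide; compounds were tested in concentration series.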
Epigenetic derep – Quantitative High-Throughput Screen for Regulators of Epigenetic Control; murine LDR cells, GFP reporter derepression, 30 h; Potency, µM (top dose mostly 53.9 µM), for inactives: top-dose GFP activation, most hits filed as activators; 280,000 tested, 0.2% active; AID 1865, 2009; also: % of control where 0% means no effect; nearly all actives have a fitted effect of over 60% in size
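Readout is the number of GFP-expressing murine LDR cells, counted by cytometry following washing. Cells were treated with compound for 30 h at 37 C; the stably integrated CMV-GFP locus is normally silent.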
NPSR antagonist – qHTS Assay for Antagonists of the Neuropeptide S Receptor: cAMP Signal Transduction | Potency, µM (top dose mostly 38.3 µM), for the others: at the highest dose activity change, negative = inhibition, usual class: inhibitors | 220,000 tested, 1% active | AID 1461, 2008 | CHO-NPSR cells, cAMP TR-FRET, antagonist mode; also: % is scaled to controls: 0 for no effect and ±100 for the full control effect; nearly all actives have a fitted effect of over 50% in size
Target sequence (Q6W5P4 whole entry, looked up): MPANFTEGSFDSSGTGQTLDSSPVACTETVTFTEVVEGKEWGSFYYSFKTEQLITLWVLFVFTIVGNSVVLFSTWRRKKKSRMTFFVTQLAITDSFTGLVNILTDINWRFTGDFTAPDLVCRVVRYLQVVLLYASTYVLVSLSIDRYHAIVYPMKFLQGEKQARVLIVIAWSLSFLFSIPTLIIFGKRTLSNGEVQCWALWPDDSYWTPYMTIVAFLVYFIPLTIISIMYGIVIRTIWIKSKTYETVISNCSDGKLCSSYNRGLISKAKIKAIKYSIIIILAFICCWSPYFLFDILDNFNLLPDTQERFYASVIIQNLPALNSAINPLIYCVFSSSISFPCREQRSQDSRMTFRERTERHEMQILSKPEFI
Lamin A splicing – qHTS Assay for Modulators of Lamin A Splicing; 200,000 tested, 0.01% active; AID 1487, 2009; Potency, µM (highest dose often 46.1 µM), for inactives: at the top dose ratio change, negative = inhibition, hits mostly inhibitors; HeLa LMNA splicing GFP/RFP minigene ratio, 48 h; active = well fitted inhibition curve with a large enough effect in the signal ratio, with a control signal flat, not every such curve was filed as active; inconclusive = small, poorly fitted or top-dose-only effect, or effect the other way, or a change in a side signal; the % refers to the signal ratio; also: % is scaled to controls: 0 for no effect and ±100 for the full control effect
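S3 HeLa cells stably expressing lamin A-EGFP splicing minigene plus DsRed2, 600 cells/well, 48 h compound exposure at 37C. Laser-scanning cytometry; analysed as GFP (500-530 nm)/RFP (575-640 nm) total intensity ratio; 0.5% DMSO vehicle.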
HTT ATP protect – qHTS Multiplex Assay to Identify Dual Action Probes in a Cell Model of Huntington: Cytoprotection (ATP); Potency, µM (series often up to 56.4 µM), for inactives: cytoprotection (ATP increase), usual class: activators; 230,000 tested, 0.14% active; PC12 HTT-Q103 induced, cytoprotection, ATP luminescence, 40 h; also: % of control where 0% means no effect; nearly all actives have a fitted effect of over 45% in size
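Readout: ATPlite luminescence (ATP level). Model: stable PC12, inducible Htt exon1 Q103-GFP. Inducer: tebufenozide, 100 nM final. Compounds: dose series. No G418 in medium.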
Active calls of the source: *; ! = not active in a repeat; [ ] = remark or other dose. Unless noted, calls follow the shape of the dose curve; as a rule, active = well fitted curve in the direction sought with a large enough effect; inconclusive = small, poorly fitted or top-dose-only effect, or another doubt; inactive = no such curve, though single readings can be large; an effect the other way counts as inactive or inconclusive. Potency is read from the fitted curve at half-maximal effect.

Results for CCCCSc1nnc(-c2ccc(C)cc2)c2ccccc12 ?
HTT aggregate: 11µM*; Epigenetic derep: 0%; NPSR antagonist: inconclusive; Lamin A splicing: inconclusive

Results for CC(C)(C)C(=O)OCOC(=O)[C@@H]1N2C(=O)[C@@H](NC(=O)[C@H](N)c3ccccc3)[C@H]2SC1(C)C ?
HTT aggregate: 1%[20.6 µM]; Epigenetic derep: 1%[16.9 µM]; Lamin A splicing: inconclusive; HTT ATP protect: inconclusive

What do the screens show for `COc1ccc(OCc2ccc(-c3nc(C#N)c(N4CCN(C)CC4)o3)o2)cc1`?
Epigenetic derep: 1%; Lamin A splicing: 3%[46 µM]

What do the screens show for `Cn1c(=O)n(CC(=O)N2CCN(c3nnc(-c4ccccc4)c4ccccc34)CC2)c2ccccc21`?
HTT aggregate: 14µM*; Epigenetic derep: -1%; NPSR antagonist: -17%[46.1 µM]; Lamin A splicing: inconclusive; HTT ATP protect: -17%[10 µM]

What do the screens show for `CCOC(=O)c1c(-c2cccs2)csc1NC(=O)C(C)(C)C`?
HTT aggregate: 14µM*; Epigenetic derep: 1%; NPSR antagonist: inconclusive; Lamin A splicing: inconclusive; HTT ATP protect: -73%

What do the screens show for `Cc1cc(C(=O)Nn2c(-c3ccc(Br)cc3)nc3ccccc3c2=O)ccc1[N+](=O)[O-]`?
HTT aggregate: 35µM*; Epigenetic derep: 1%; NPSR antagonist: -35%; Lamin A splicing: inconclusive; HTT ATP protect: 8%[10 µM]

What do the screens show for `N[C@@H](Cc1[nH]nc2ccccc12)C(=O)O`?
HTT ATP protect: 2%[10 µM]

How did CC(NCC(O)COc1ccc(S(=O)(=O)N2CCOCC2)cc1)c1ccccc1 (configuration not stated) do in these assays?
HTT aggregate: -3%; Epigenetic derep: -2%; NPSR antagonist: inconclusive; Lamin A splicing: inconclusive; HTT ATP protect: 2.2µM*

What do the screens show for `CO[C@@H]1COC(=O)[C@H](COCc2ccccc2)NC(=O)C/C=C\[C@@H](C)[C@H](OC)COC(=O)[C@H](COCc2ccccc2)NC(=O)C/C=C\[C@H]1C`?
Epigenetic derep: 0%[10.1 µM]; HTT ATP protect: 20%[10 µM]

How did Cc1c(C(=O)N(C)Cc2ccccc2)oc2ccc(S(=O)(=O)N3CCCC3)cc12 do in these assays?
HTT aggregate: 11µM*; Epigenetic derep: -2%; NPSR antagonist: inconclusive; Lamin A splicing: inconclusive; HTT ATP protect: -77%

How did O=C1CC(SCc2nc3ccccc3[nH]2)C(=O)N1c1cccc(F)c1 (configuration not stated) do in these assays?
HTT aggregate: 4µM*; Epigenetic derep: -2%; NPSR antagonist: -7%[46.1 µM]; Lamin A splicing: 21%; HTT ATP protect: inconclusive

How did Cc1noc(C)c1-c1nccc(NCc2cccs2)n1 do in these assays?
Lamin A splicing: inconclusive; HTT ATP protect: -64%

How did Nc1c(C(=O)C2CC2)sc2nc(-c3cccs3)cc(C(F)(F)F)c12 do in these assays?
HTT aggregate: -26%; Epigenetic derep: 3.5µM*; NPSR antagonist: 7%[46.1 µM]; Lamin A splicing: 4%; HTT ATP protect: -79%

What do the screens show for `COc1ccc2c(c1)O[C@@H](c1cccc(C(F)(F)F)c1)[C@H](OC(=O)NS(=O)(=O)c1ccc(F)cc1)C2=O`?
Epigenetic derep: 1%; HTT ATP protect: -14%

How did C=CCn1c(CNc2ccccc2)nnc1SCC(=O)N/N=C/c1ccccc1O do in these assays?
HTT aggregate: 18µM*; Epigenetic derep: -3%; NPSR antagonist: -16%[46.1 µM]; Lamin A splicing: inconclusive; HTT ATP protect: -49%

Results for COc1ccc(NC(=O)CSc2c3c(nc4ccccc24)CCCC3)c(OC)c1 ?
HTT aggregate: 13%; Epigenetic derep: -2%; NPSR antagonist: -19%; Lamin A splicing: inconclusive; HTT ATP protect: -5%[10 µM]

What do the screens show for `CC1=CC(=C2C(=O)c3ccccc3C2=O)C=C(C)O1`?
HTT aggregate: 4%; Epigenetic derep: 4%; NPSR antagonist: inconclusive; Lamin A splicing: -1%; HTT ATP protect: 2%

How did O=C1C=CC(=O)C(C2=C3C(=O)N(CCc4ccccc4)CC(=O)N3CCC2)=C1 do in these assays?
HTT aggregate: 7.1µM*; Epigenetic derep: 0%; NPSR antagonist: 10µM*; Lamin A splicing: inconclusive

How did CS(=O)(=O)c1nc(-c2ccco2)cc(C(F)(F)F)n1 do in these assays?
HTT aggregate: inconclusive; Epigenetic derep: -1%; NPSR antagonist: 10µM*; Lamin A splicing: inconclusive; HTT ATP protect: -71%

What do the screens show for `COc1ccc2c(c1)CCc1c(C(=O)Nc3ccc(C#N)cc3)noc1-2`?
Epigenetic derep: -1%

How did Cc1cccc(-c2nc(SCC(=O)NCc3ccco3)c3c(=O)n(C)c(=O)n(C)c3n2)c1 do in these assays?
Epigenetic derep: -3%; Lamin A splicing: inconclusive

How did Cc1cc(N/N=C/c2c(O)ccc3ccccc23)nc(-c2ccccc2O)n1 do in these assays?
HTT aggregate: 10µM*; Epigenetic derep: 1%; NPSR antagonist: -1%; Lamin A splicing: inconclusive; HTT ATP protect: 27%[10 µM]

Results for Cc1ccc2c(c1)[nH]c1c(N3CCN(Cc4ccccc4)CC3)ncnc12 ?
HTT aggregate: 7.1µM*; Epigenetic derep: 4%; NPSR antagonist: inconclusive; Lamin A splicing: inconclusive; HTT ATP protect: -85%[0.074 µM]

What do the screens show for `COc1ccc(C2=NN(C(=O)c3cccs3)C(c3ccccc3O)C2)cc1` (configuration not stated)?
HTT aggregate: -26%; Epigenetic derep: inconclusive; NPSR antagonist: 10µM*; HTT ATP protect: inconclusive

What do the screens show for `Cc1ccc(-c2nnc(N3CCN(C(=O)Cn4c(=O)n(C)c5ccccc54)CC3)c3ccccc23)cc1`?
HTT aggregate: inconclusive; Epigenetic derep: -1%; NPSR antagonist: -8%[46.1 µM]; Lamin A splicing: inconclusive; HTT ATP protect: -6%

What do the screens show for `CC1CCC/C=C/C(=O)c2c(O)cc(O)cc2CC(=O)O1` (configuration not stated)?
HTT aggregate: 33%[9.22 µM]; Epigenetic derep: 0%; NPSR antagonist: 5µM*; HTT ATP protect: 24%[10 µM]

Results for COC(=O)[C@@]1(Cc2ccccc2)C=C[C@@H](C)N1C(C)=O ?
Epigenetic derep: 0%; HTT ATP protect: -33%

What do the screens show for `CC(=O)NCc1nc2ccccc2n1Cc1ccccc1F`?
HTT aggregate: 19%; Epigenetic derep: -1%; NPSR antagonist: 4%[46.1 µM]; Lamin A splicing: 4%; HTT ATP protect: -7%

What do the screens show for `CCCCCc1cc(=O)oc2c(C(CCN3CCCC(C)C3)c3ccc(N(C)C)cc3)c(OC)cc(OC)c12` (configuration not stated)?
HTT aggregate: -25%[9.22 µM]; Epigenetic derep: 1%; NPSR antagonist: inconclusive; HTT ATP protect: -11%[10 µM]

Results for COc1ccc(C(=O)c2ccc(N3CCN(C(=O)c4ccc(F)cc4)CC3)c(F)c2)cc1Br ?
HTT aggregate: 13µM*; Epigenetic derep: -5%; NPSR antagonist: inconclusive; Lamin A splicing: inconclusive; HTT ATP protect: -49%

What do the screens show for `Cc1ccc(C)c(N2CCN(C(=O)CCCCCn3c(=O)[nH]c4ccccc4c3=O)CC2)c1`?
Epigenetic derep: -2%; Lamin A splicing: inconclusive

High-throughput results from PubChem.
